Results on 26 compounds are retold here after PubChem BioAssay (EPA / NIEHS).

In general, AC50 refers to the concentration giving half of the maximal activity seen.

SMILES strings stand for the structures. Where “and” joins values, the source holds several entries; their conditions need not be identical. Identical values can stand only once. Some compounds were tested as several samples or in several runs, with calls that do not always agree. Calls of active or inactive are those of the source. The calls were made as follows: active = hit-call score of the fitted dose curve at least 0.9, where 1 is the maximum; inactive = score below 0.9.

A short description of one assay: APR_HepG2_MicrotubuleCSK_24hr: Apredica 24-hour HepG2 Assay for Microtubule CSK Stabilty (AID 2282909). To be noted: HepG2 microtubule cytoskeleton imaging, actives raise or lower the signal. A digest of the protocol:
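Human liver HepG2, 24 h dosing, 0.39–200 uM ×10 conc, dup, 0.5% DMSO. 3.7% formaldehyde fix, 0.5% Triton perm, anti-alpha-tubulin (1:200)/Cy5 secondary + Hoechst. HCS imaging, 6 fields/well; gain/loss fit vs DMSO.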
As for `CC(Oc1ccc(Cl)cc1Cl)C(=O)O` (stereo not drawn), the result was inactive.

In the case of `CN(C)C(=S)SSC(=S)N(C)C`, the AC50 is 17.6 µM (active).

Regarding `CCON=C(CC)C1=C(O)CC(c2c(C)cc(C)cc2C)CC1=O` (stereo not drawn), the result was inactive.

Regarding `CS/C(C)=N/OC(=O)N(C)SN(C)C(=O)O/N=C(\C)SC`, the result was inactive.

`CCCCNC(=O)OCC#CI`: the AC50 is 14.7 µM (active) and the result was inactive.

As to `C=CCC1=C(C)[C@@H](OC(=O)[C@@H]2[C@@H](C=C(C)C)C2(C)C)CC1=O`, the AC50 was 55.9 µM (active).

A further assay can be described thus: APR_HepG2_MitoticArrest_24hr: Apredica 24-hour HepG2 Assay for Mitotic Arrest (AID 2282910). Conditions: high-content imaging, actives raise or lower the signal. A digest of the protocol: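 HepG2 cells, 24 h exposure at 0.39-200 uM (10 concentrations, duplicate, 0.5% DMSO). Fixed, stained for phospho-histone H3 with Hoechst; imaged by high-content microscopy, bidirectional fit versus DMSO.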
As to `O=C(O)COc1nc(Cl)c(Cl)cc1Cl`, the compound was called inactive.

`CC(C)(C)c1ccc(CSc2cnn(C(C)(C)C)c(=O)c2Cl)cc1`: the result was inactive.

As for `COC(=O)C(C)Oc1ccc(Oc2ccc(Cl)cc2Cl)cc1` (stereo not drawn), the compound was called inactive.

For `CCOC(=O)C(Cl)Cc1cc(-n2nc(C)n(C(F)F)c2=O)c(F)cc1Cl` (stereo not drawn), the outcome was inactive.

As to `CC1=C(C(=O)Nc2ccccc2)SCCO1`, the compound was classed as inactive.

On to `COc1cnc(OC)n2nc(NS(=O)(=O)c3c(OCC(F)F)cccc3C(F)(F)F)nc12`, for which the call was inactive.

For `CO/C=C(/C(=O)OC)c1ccccc1Oc1cc(Oc2ccccc2C#N)ncn1`, the compound was classed as inactive.

Regarding `CCOC(=O)CC(SP(=S)(OC)OC)C(=O)OCC` (stereo not drawn), the compound was called inactive.

As for `CC(C)Oc1cc(-n2nc(C(C)(C)C)oc2=O)c(Cl)cc1Cl`, the call was inactive.

With `N#CC(CCc1ccc(Cl)cc1)(Cn1cncn1)c1ccccc1` (stereo not drawn), the AC50 was 106 µM (active).

Take `Cc1c(F)c(F)c(COC(=O)C2C(/C=C(\Cl)C(F)(F)F)C2(C)C)c(F)c1F` (stereo not drawn): the result was inactive.

`COc1nc(C)nc(NC(=O)NS(=O)(=O)c2ccccc2Cl)n1`: the compound was classed as inactive.

As for `CCCCNC(=O)n1c(NC(=O)OC)nc2ccccc21`, the compound was classed as inactive.

Consider `COC(=O)c1ccccc1C(=O)OC`, for which the call was inactive.

With `COP(=S)(OC)Oc1nc(Cl)c(Cl)cc1Cl`, the compound was called inactive.

For `Cc1cc(Cl)ccc1OCC(=O)O`, the result was inactive.

As to `CON(C)C(=O)Nc1ccc(Cl)c(Cl)c1`, the result was inactive.

Regarding `COc1ccc(C(c2ccc(OC)cc2)C(Cl)(Cl)Cl)cc1`, the compound was called inactive.

Take `CCNc1nc(Cl)nc(NCC)n1`: the compound was called inactive.

Turning to `CCCN(CCC)c1c([N+](=O)[O-])cc(S(N)(=O)=O)cc1[N+](=O)[O-]`, the AC50 was 35.4 µM (active) and 38.4 µM (active); the outcome was inactive.

`CC(Oc1ccc(Cl)cc1Cl)C(=O)O` (stereo not drawn): the outcome was inactive.

Turning to `CN(C)C(=S)SSC(=S)N(C)C`, the call was inactive.

For `CCON=C(CC)C1=C(O)CC(c2c(C)cc(C)cc2C)CC1=O` (stereo not drawn), the result was inactive.

As to `CS/C(C)=N/OC(=O)N(C)SN(C)C(=O)O/N=C(\C)SC`, the call was inactive.

Turning to `CCCCNC(=O)OCC#CI`, the call was inactive.

For the compound `C=CCC1=C(C)[C@@H](OC(=O)[C@@H]2[C@@H](C=C(C)C)C2(C)C)CC1=O`, the outcome was inactive.

A short description of another assay: APR_HepG2_MitoMembPot_24hr: Apredica 24-hour HepG2 Assay for Mitochondrial Membrane Potential (AID 2282911). To be noted: imaging, actives raise or lower the signal. A digest of the protocol: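 Mitochondrial dye uptake (MitoTracker Red CMXRos, 250 nM, 30 min pre-fixation) in HepG2 after 24 hr compound exposure, 0.39–200 uM; ArrayScan images at 20x, activity fitted in both directions relative to DMSO.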
In the case of `O=C(O)COc1nc(Cl)c(Cl)cc1Cl`, the result was inactive.

Take `CC(C)(C)c1ccc(CSc2cnn(C(C)(C)C)c(=O)c2Cl)cc1`: the outcome was inactive.

As for `COC(=O)C(C)Oc1ccc(Oc2ccc(Cl)cc2Cl)cc1` (stereo not drawn), the AC50 was 129 µM (active) and the result was inactive.

In the case of `CCOC(=O)C(Cl)Cc1cc(-n2nc(C)n(C(F)F)c2=O)c(F)cc1Cl` (stereo not drawn), the call was inactive.

As for `CC1=C(C(=O)Nc2ccccc2)SCCO1`, the outcome was inactive.

Regarding `COc1cnc(OC)n2nc(NS(=O)(=O)c3c(OCC(F)F)cccc3C(F)(F)F)nc12`, the call was inactive.

Turning to `CO/C=C(/C(=O)OC)c1ccccc1Oc1cc(Oc2ccccc2C#N)ncn1`, the AC50 is 21.2 µM (active) and the compound was called inactive.

With `CCOC(=O)CC(SP(=S)(OC)OC)C(=O)OCC` (stereo not drawn), the outcome was inactive.

Take `CC(C)Oc1cc(-n2nc(C(C)(C)C)oc2=O)c(Cl)cc1Cl`: the call was inactive.

Consider `N#CC(CCc1ccc(Cl)cc1)(Cn1cncn1)c1ccccc1` (stereo not drawn), for which the call was inactive.

Take `Cc1c(F)c(F)c(COC(=O)C2C(/C=C(\Cl)C(F)(F)F)C2(C)C)c(F)c1F` (stereo not drawn): the call was inactive.

In the case of `COc1nc(C)nc(NC(=O)NS(=O)(=O)c2ccccc2Cl)n1`, the outcome was inactive.

With `CCCCNC(=O)n1c(NC(=O)OC)nc2ccccc21`, the compound was called inactive.

Regarding `COC(=O)c1ccccc1C(=O)OC`, the outcome was inactive.

As to `COP(=S)(OC)Oc1nc(Cl)c(Cl)cc1Cl`, the compound was classed as inactive.

With `Cc1cc(Cl)ccc1OCC(=O)O`, the outcome was inactive.

In the case of `CON(C)C(=O)Nc1ccc(Cl)c(Cl)c1`, the AC50 was 28.9 µM (active).

As for `COc1ccc(C(c2ccc(OC)cc2)C(Cl)(Cl)Cl)cc1`, the result was inactive.

Turning to `CCNc1nc(Cl)nc(NCC)n1`, the call was inactive.

Consider `CCCN(CCC)c1c([N+](=O)[O-])cc(S(N)(=O)=O)cc1[N+](=O)[O-]`, for which the AC50 was 31.6 µM (active) and 117 µM (active) and 110 µM (active); the compound was classed as inactive.

For the compound `CC(Oc1ccc(Cl)cc1Cl)C(=O)O` (stereo not drawn), the compound was called inactive.

As to `CN(C)C(=S)SSC(=S)N(C)C`, the compound was called inactive.

As for `CCON=C(CC)C1=C(O)CC(c2c(C)cc(C)cc2C)CC1=O` (stereo not drawn), the outcome was inactive.

Regarding `CS/C(C)=N/OC(=O)N(C)SN(C)C(=O)O/N=C(\C)SC`, the call was inactive.

On to `CCCCNC(=O)OCC#CI`, for which the AC50 was 119 µM (active) and 41 µM (active).

Regarding `C=CCC1=C(C)[C@@H](OC(=O)[C@@H]2[C@@H](C=C(C)C)C2(C)C)CC1=O`, the outcome was inactive.
